PubChem BioAssay (NCI)
Compounds without any hit were thinned out: in the full panel of roughly 83,000, 20% have a hit.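 Method: cells in 96-well plates; compound added at one concentration; 48 h incubation; percent growth measured; values under 10 scored active.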 Calls of active or inactive are those of the source.

tested on: COLO 205 colon; assay: NCI-60 one-dose screen, 48 h (100 = growth as untreated, 0 = no growth, -100 = all killed); details: 10 µM unless noted

Compound	growth
CC(C)CSc1nc(Nc2ccccc2)c(C#N)c(-c2ccc(F)cc2)n1	20.3% (inactive)
CCCCC(=O)Nc1c(C(=O)Nc2ccccc2)sc2nc3c(cc12)C(OC(=O)CCCC)CCC3 (configuration not stated)	90.3% (inactive)
COC(=O)[C@]1(C)CCC[C@]2(C)[C@H]3C[C@H]4C(C(C)C)=C[C@]3(CC[C@H]21)[C@@H]1C(=O)N(CCC#N)C(=O)[C@@H]14	94.7% (inactive)
CCN1CCN(c2ccc(NC(=O)Nc3nc4ccc(-c5ccccc5OC)cc4s3)cc2)CC1	-73.2% (active)
C[C@H]1[C@H](C)CC[C@]2(C(=O)OCCOCCOCC[P+](c3ccccc3)(c3ccccc3)c3ccccc3)CC[C@]3(C)C(=CC[C@@H]4[C@@]5(C)CC[C@H](OC(=O)C(Cl)Cl)C(C)(C)[C@@H]5CC[C@]43C)[C@H]12	-7.06% (active)
COc1ccc(/C(=N\O)c2cc(C)c(OC)c(C)c2)cc1O	-38% (active)
O=C(Nc1nccs1)c1noc2ccccc12	104% (inactive)
CCOc1ccccc1C(=O)/C=C/c1cc2ccccc2[nH]c1=O	-50.8% (active)
Cc1ccc(-c2nc(C#N)c(S(=O)(=O)N(C)CCO)o2)cc1	44.3% (inactive)
Cc1ccc(C2CC(c3ccc(Nc4nc(NCCO)nc(NCCO)n4)cc3)=NN2c2ccc(Cl)cc2)cc1 (configuration not stated)	70.3% (inactive)
CN(C)CCCn1c2c(c3cc(-c4cccc(S(N)(=O)=O)c4)ccc3c1=O)C(=O)c1ccccc1-2	59.1% (inactive)
C=C(C)[C@@H]1CC[C@]2(C(=O)OCCOCCOCC[P+](c3ccccc3)(c3ccccc3)c3ccccc3)CC[C@]3(C)[C@H](CC[C@@H]4[C@@]5(C)CC[C@H](OC(=O)C(Cl)Cl)C(C)(C)[C@@H]5CC[C@]43C)[C@@H]12	-83.7% (active)
COC(=O)/C=C/c1cc(OC(C)=O)c2c(c1)C(C(=O)OC)C(c1ccc(OC(C)=O)c(OC(C)=O)c1)O2 (configuration not stated)	38.9% (inactive)
O=C(Nc1ccc(S(=O)(=O)NC2CCCCCC2)cc1)C(c1ccccc1)S(=O)(=O)c1ccc(F)cc1 (configuration not stated)	-18% (active)
COc1ccc2cc(/C=C3\N=C(c4cc(OC)c(OC)c(OC)c4)OC3=O)c(OC)nc2c1	117% (inactive)
N#Cc1ccc(C2C3=C(CCCC3=O)OC3=C2C(=O)c2ccccc2C3=O)cc1 (configuration not stated)	109% (inactive)
COCCOCCOCc1n(Cc2ccc3ccccc3c2)c2ccccc2[n+]1Cc1ccc2ccccc2c1	-60.7% (active)
CC(=O)Nc1c(C(=O)Nc2ccccc2)sc2nc3c(cc12)C(OC(C)=O)CCC3 (configuration not stated)	110% (inactive)
CCc1ccc(OCc2ccccc2C(=O)Nc2ccc3nc(C)cc(N)c3c2)cc1	-79% (active)

Compound	growth
COc1ccc(C2C(c3ccccc3)C(=O)N2c2cc(OC)c(OC)c(OC)c2)cc1I (configuration not stated)	-64.3% (active)
COc1cc(/C=C/C(=O)c2cccs2)ccc1OCc1ccc(Cl)nc1	98.1% (inactive)
C=C1C(=O)O[C@H]2[C@H]1CC/C(COC(=O)CCCCCCC(=O)OC/C1=C/CC[C@@]3(C)O[C@H]3[C@H]3OC(=O)C(=C)[C@@H]3CC1)=C\CC[C@@]1(C)O[C@@H]21	-64.6% (active)
COc1ccc(C2CC(c3ccc(OC)cc3O)=NN2c2ccc(S(N)(=O)=O)cc2)cc1 (configuration not stated)	29.5% (inactive)
CCCn1cc(/C=N\N=C2\C(=O)Nc3ccc(C)cc32)c2ccccc21	-16.2% (active)
N#Cc1c(-c2ccc(Cl)cc2)cc(-c2cc3ccccc3o2)nc1SCC(=O)c1ccc(Cl)cc1	106% (inactive)
CCCCCCCCCCCCCC1=NCC[N+]1(CCO)Cc1ccccc1 (configuration not stated)	-75.5% (active)
Nc1c(C(=O)Nc2cccc3ccccc23)sc2nc3c(cc12)CCCCC3	2.61% (active)
Cc1c(Cl)cccc1NC(=O)c1sc2nc3c(cc2c1N)CCCCCC3	-12% (active)
N#Cc1c(-c2ccc(F)cc2)nc(N=Nc2c(O)[nH]c3ccc(Cl)cc23)nc1N1CCOCC1	65.5% (inactive)
Cc1ccccc1NC(=O)c1sc2nc(C)c(C(C)O)cc2c1N (configuration not stated)	40.5% (inactive)
COc1cc(F)c(-c2nc3c(C)cccc3n2Cc2c(F)cccc2F)c(F)c1	98% (inactive)
Oc1ccc(CNNc2ccnc3c(O)cccc23)c2cccnc12	64.8% (inactive)
CC1(C)Cc2c(Br)c(Br)c(Br)c(OCC(O)CN3CCOCC3)c2O1 (configuration not stated)	116% (inactive)
CCCCCOC(=O)c1ccccc1O	120% (inactive)
C=C1C(=O)O[C@H]2[C@H]1CC/C(COC(=O)CCCCCCCCC(=O)OC/C1=C/CC[C@@]3(C)O[C@H]3[C@H]3OC(=O)C(=C)[C@@H]3CC1)=C\CC[C@@]1(C)O[C@@H]21	-46.4% (active)
C=C1C(=O)O[C@H]2[C@H]1CCC(/C=N/c1ncc(Br)cc1N)=C\CC[C@@]1(C)O[C@@H]21	-60% (active)
O=C1CCC23OC(c4ccccc4N12)C(O)C(O)C3O (configuration not stated)	124% (inactive)
